Assay results reported in ChEMBL document CHEMBL3433997, “St. Jude Leishmania screening dataset” (2016).

Experiments:
Format in all cases: functional
[1] = target: Solute carrier family 2, facilitated glucose transporter member 1 (Homo sapiens) (UniProt P11166); assay: ST_JUDE_LEISH: Cytotoxicity at 2uM final concentration against transgenic Leishmania Mexicana promastigotes LmGLUT1 that are glucose transport deficient and complemented with the human glucose transporter GLUT1. Activity is measured by DNA content using SYBR green in vitro
Chain of Solute carrier family 2, facilitated glucose transporter member 1 (Homo sapiens) (P11166 whole entry): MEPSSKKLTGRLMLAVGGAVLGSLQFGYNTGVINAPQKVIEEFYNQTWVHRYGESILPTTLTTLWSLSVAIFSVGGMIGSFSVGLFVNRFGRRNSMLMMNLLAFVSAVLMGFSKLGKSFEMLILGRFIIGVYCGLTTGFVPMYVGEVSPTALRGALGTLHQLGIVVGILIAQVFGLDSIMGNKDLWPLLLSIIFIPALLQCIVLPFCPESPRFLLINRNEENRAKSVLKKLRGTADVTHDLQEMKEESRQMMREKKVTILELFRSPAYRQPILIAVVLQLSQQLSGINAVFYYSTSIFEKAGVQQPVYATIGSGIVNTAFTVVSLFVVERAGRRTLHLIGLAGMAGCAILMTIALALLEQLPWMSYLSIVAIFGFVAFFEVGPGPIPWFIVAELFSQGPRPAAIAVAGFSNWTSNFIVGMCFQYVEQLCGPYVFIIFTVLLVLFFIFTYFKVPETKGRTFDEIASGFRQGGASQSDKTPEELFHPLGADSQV

[2] = target: Hexose transporter 1 (Plasmodium falciparum) (UniProt O97467); assay: ST_JUDE_LEISH: Cytotoxicity at 2uM final concentration against transgenic Leishmania Mexicana promastigotes LmPfHT that are glucose transport deficient and complemented with the Plasmodium falciparum hexose transporter. Activity is measured by DNA content using SYBR green in vitro
[3] = target: Glucose transporter (Leishmania mexicana) (UniProt O61059); assay: ST_JUDE_LEISH: Cytotoxicity at 2uM final concentration against transgenic Leishmania Mexicana promastigotes LmGT2 that are glucose transport deficient and complemented with the L. Mexicana glucose transporter 2. Activity is measured by DNA content using SYBR green in vitro

Question: Which results are given for `C[C@H](NC(=O)c1c(OC2CN(C(c3ccccc3)c3ccccc3)C2)c(-c2ccccc2)nc2ccccc12)C1CCCCC1`?
Answer: inhibition [1]: 2.01%; inhibition [2]: 0.08%; inhibition [3]: 0.33%

Question: Which results are given for `O=C(Nc1cccc(OC2CCN(Cc3ccccc3)CC2)c1)Nc1cccc([N+](=O)[O-])c1`?
Answer: inhibition [1]: 3.41%; inhibition [2]: 2.74%; inhibition [3]: 2.57%

Question: `CC(=O)N(Cc1nc(-c2cc(Cl)c(Cl)s2)cs1)c1c(C)cccc1C` was tested. Which inhibition [1] did it give?
Answer: Its inhibition is 4.94%.

Question: What about the inhibition [2] of the same molecule?
Answer: Its inhibition is 4.38%.

Question: And the inhibition [3]?
Answer: Its inhibition is 5.58%.

Question: Which results are given for `COc1ccc2nc3cc(Cl)ccc3c(Nc3ccc(Oc4ccc(Nc5c6ccc(Cl)cc6nc6ccc(OC)cc56)cc4)cc3)c2c1`?
Answer: inhibition [1]: 1.15%; inhibition [2]: 1.19%; inhibition [3]: 1.3%

Question: What does the source list for `CNCc1ccc2nc(-c3coc(Cc4cc(Cl)ccc4OCC(C)C)n3)[nH]c2c1`?
Answer: inhibition [1]: 6.56%; inhibition [2]: 4.9%; inhibition [3]: 3.77%

Question: Which inhibition [1] does the source give for `O=C(O)c1ccc2c(c1)N(C(=O)CNCc1ccc(F)cc1)CC(=O)N2CCCc1ccccc1` here?
Answer: The inhibition was -4.22%.

Question: And the inhibition [2]?
Answer: Its inhibition is -1.82%.

Question: What about the inhibition [3] of the same molecule?
Answer: The inhibition was -2.25%.

Question: Which results are given for `CCN(CC)CCN(Cc1ccc(-c2ccc(C(F)(F)F)cc2)cc1)C(=O)Cn1cc(CCCc2cccc(F)c2F)c(=O)c2ccccc21`?
Answer: inhibition [1]: 4.03%; inhibition [2]: 3.93%; inhibition [3]: 4.35%

Question: For `N#Cc1ccc(-c2ccc(C(=O)NC3CCN(CCN4CCC(c5cn(CCOC6CCCCO6)c6ccccc56)CC4)CC3)cc2)cc1` (stereo not drawn), which inhibition [1] is on record?
Answer: Its inhibition is 14.4%.

Question: And the inhibition [2]?
Answer: Its inhibition is 6.81%.

Question: And the inhibition [3]?
Answer: Its inhibition is 21.2%.

Question: Which results are given for `COc1ccc2c(=NN=C(C)c3ccccn3)cc(C)[nH]c2c1`?
Answer: inhibition [1]: 5.68%; inhibition [2]: 9.51%; inhibition [3]: 4.08%

Question: `CCCCN1CCN(c2cc(NS(=O)(=O)c3cccc(C(=O)Nc4ccc(C(F)(F)F)cc4)c3)ccc2OC)CC1` was tested. Which inhibition [1] did it give?
Answer: Its inhibition is 0.33%.

Question: And the inhibition [2]?
Answer: The inhibition was -1.12%.

Question: And the inhibition [3]?
Answer: The inhibition was -1.22%.

Question: Which results are given for `C1=CN(Cc2ccccc2)C=CC1=C1C=Nc2ccccc21`?
Answer: inhibition [1]: 12.1%; inhibition [2]: 10.4%; inhibition [3]: 8.71%
